Hits are enriched below; roughly 5.4% of the tested compounds scored in any of these assays.
Vaccinia Venus = vaccinia inhibition (Venus reporter) | Vaccinia virus Venus reporter expression, fluorescence | Potency, µM (series often up to 36.5 µM), for the others: at the highest dose activity change, negative = inhibition, most hits filed as inhibitors | 0.46% of 330,000 active; calls by dose curve; tested in A549 cells; further: nearly all actives have a fitted effect of over 30% in size
FMDV inh = blocks foot and mouth disease virus. 1.2% of 410,000 active. Potency, µM (top dose mostly 57.9 µM), inactives show at the top dose activity change, negative = inhibition, actives largely listed as inhibitors. FMDV antiviral cell-based qHTS; calls by dose curve; tested in HEK293T cells; further: read-out not given here; nearly all actives have a fitted effect of over 45% in size
Sm TGR inh = blocks Schistosoma mansoni thioredoxin glutathione reductase. 3% of 360,000 active. Potency, µM (series often up to 114 µM), inactives show at the top dose activity change, negative = inhibition, most hits filed as inhibitors. purified TGR, DTNB reduction, TNB absorbance 405 nm. Q962Y6; active means well fitted inhibition curve with a large enough effect; inconclusive means small, poorly fitted or top-dose-only effect; inactive means no such curve, though single readings can be large or run the other way; further: nearly all actives have a fitted effect of over 60% in size
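Kinetic colorimetric format: TGR-catalysed, NADPH-driven DTNB reduction monitored via TNB absorbance. Enzyme dispensed at 20 nM; compound exposure 15 min at room temperature before reaction start.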
MARV entry inh = blocks Marburg virus binding to or entry into cells | Marburg virus pseudotyped entry inhibition, cell reporter | 1.8% of 300,000 active | Potency, µM (titrated, usually from 37.8 µM), for inactives: at the highest dose activity change, negative = inhibition, hits mostly inhibitors; calls by dose curve; tested in HEK293 cells
Vaccinia mCherry = inhibitors of vaccinia virus infection (mCherry reporter signal). Potency, µM (titrated, usually from 36.5 µM), for inactives: top-dose activity change, negative = inhibition, most hits filed as inhibitors. Vaccinia virus mCherry reporter infection, fluorescence. 0.63% of 310,000 active; calls by dose curve; tested in A549 cells; further: nearly all actives have a fitted effect of over 35% in size
LASV entry inh = blocks Lassa virus binding to or entry into cells; Potency, µM (highest dose often 37.9 µM), without a hit: top-dose activity change, negative = inhibition, most hits filed as inhibitors; 1.2% of 300,000 active; Lassa virus pseudotype entry inhibition, cell reporter; calls by dose curve; tested in HEK293 cells; further: nearly all actives have a fitted effect of over 50% in size
Numbers without * were called inactive; i = inactive; ? = inconclusive; / = no result shown; [ ] = another dose, or the depositor's remark. On the % scale 0 is the no-effect control and ±100 the full control effect; potency means the concentration at half of the fitted maximal effect.

SMILES | Vaccinia Venus | FMDV inh | Sm TGR inh | MARV entry inh | Vaccinia mCherry | LASV entry inh
COc1ccc(-c2cc(C)no2)cc1S(=O)(=O)N(C)c1cccc(C)c1 | / | -7% | 9% | / | / | /
Cc1ccc(CN(C(=O)COc2ccc(C(C)(C)C)cc2)C2CCS(=O)(=O)C2)o1 (configuration not stated) | -14% | -22% | -26% | ? | i | -26%[46.1 µM]
O=C(c1ccc(CS(=O)(=O)c2ccccc2)o1)N1CCN(c2ncccn2)CC1 | -10% | -25% | 28µM* | 2% | -1% | /
COc1ccc(CCn2c(=O)[nH]c3cc(C(=O)N4CCN(c5ccccc5)CC4)ccc3c2=O)cc1OC | ? | 16µM* | 0% | ? | ? | -11%
CCOc1ccc(OCC)c(NC(=O)CSc2nc3cccnc3n2C)c1 | -25% | 18µM* | -9% | -21% | i | -28%
CCN1CCN(Cc2ccc(NC(=O)c3ccc(C)c(NC(=O)c4cc(-c5ccc(Br)cc5)n[nH]4)c3)cc2C(F)(F)F)CC1 | 10µM* | -30% | 7% | / | -26% | /
CCc1ccc(-c2cn3c(n2)sc2cc(C(=O)NCCc4ccc(OC)cc4OC)ccc23)cc1 | -16% | 1% | 0% | / | -11% | -14%[46.1 µM]
COc1ccc(OC[C@H]2CN3[C@H](c4ccc(Br)cc4)[C@H](C)CC[C@H]3C(=O)O2)cc1 | / | / | / | -7%[14.2 µM] | / | /
C=CC[C@@H]1C=C[C@@H](ON=C2[C@H]3CCn4c(=O)n(-c5ccccc5)c(=O)n4[C@@H]3[C@H](O)[C@@H]3O[C@H]23)[C@@H](CO)O1 | / | / | / | -22%[14.2 µM] | / | /
CC(C)(C)C(=O)Nc1nc2nc(-c3ccccc3)cc(=O)n2[nH]1 | -16% | 13% | -2% | 12%[46.1 µM] | -10% | ?
c1ccc(CNc2c3ccccc3nc3ccccc23)cc1 | 11µM* | -19% | 4% | / | ? | /
CCCS(=O)(=O)c1c(S(=O)(=O)CCC)c2c(N)cccn2c1C(=O)c1ccc(F)cc1 | -29% | -11% | 22µM* | ? | -2% | -27%
O=C(NNc1nc(-c2ccccc2)cs1)c1ccccc1 | -7% | 24% | -10% | ? | -25% | ?
CCOc1ccc(NC(=O)c2cnn(-c3ccc(C)c(C)c3)c2C2CCN(C(=O)OC(C)(C)C)CC2)cc1 | -10% | -19% | 2% | 0%[46.1 µM] | -13% | 3%[46.1 µM]
COc1ccc(C(=O)Nc2ccc(C)cn2)c(OC)c1 | -13% | 1.8µM* | 5% | 1µM* | 31% | 0.65µM*
COc1ccc(-c2cc(-c3ccco3)[nH]c(=O)c2C#N)cc1 | / | -11% | 3.2µM* | / | / | /
O=C(Nc1cccc(-c2ccc(N3CCCCC3)nn2)c1)C(F)(F)F | / | -62% | -12% | / | / | /
CCc1ccc(S(=O)(=O)c2nnn(-c3cccc(C)c3)c2N)cc1 | -4% | -20% | 7% | 9%[46.1 µM] | -8% | -4%[46.1 µM]
C/C(=N\O)C(=O)C(CN1CCCCC1)CN1CCCCC1 | -4% | 30% | 1.8µM* | 6% | -4% | 20%
O=C(Oc1ccc2c(=O)c(Cl)coc2c1)c1ccncc1 | -6% | -12% | 8.9µM* | 26% | -7% | 21%
O=C(NC1=C(Nc2ccc(F)cc2)C(=O)c2ccccc2C1=O)c1ccc(Cl)cc1 | ? | ? | 22µM* | 14% | ? | ?
O=C(NCC1(N2CCOCC2)CCCC1)c1cnn(-c2nccc(-c3ccco3)n2)c1C1CC1 | 0% | -21% | / | / | -7% | /
O=C(Nc1ccc2nc(-c3ccco3)c(-c3ccco3)nc2c1)NC1CC1 | -14% | 24% | ? | -1% | -23% | -13%
COc1ccc(Cn2nnnc2CN(Cc2cc3cc(C)ccc3[nH]c2=O)C2CCCC2)cc1 | -24% | / | 35µM* | ? | -5% | ?
CCOc1ccc(OCC)c(NC(=O)CCC(=O)N2CCOc3ccccc32)c1 | 0% | -2% | 0% | -2%[46.1 µM] | 0% | 18%[46.1 µM]
SMILES | Vaccinia Venus | FMDV inh | Sm TGR inh | MARV entry inh | Vaccinia mCherry | LASV entry inh
CCc1ccc(NC(=O)CSC2=C(C#N)[C@H](c3ccco3)C3=C(CCCC3=O)N2)cc1 | / | / | / | -29% | / | /
Cc1cnc(C=NNC(N)=S)c2cccc(N)c12 | -29% | -21% | / | 7.1µM* | ? | 8.9µM*
CCN1CCCC1CN(Cc1cc2ccc(C)cc2[nH]c1=O)C(=S)Nc1cccc(OC)c1 (configuration not stated) | ? | 0% | 4% | 10µM* | -4% | ?
O=C(Cn1ccc2cc(S(=O)(=O)N3CCCCCC3)ccc21)NCc1cccc(Cl)c1 | -12% | 15% | 4% | / | -15% | -14%[46.1 µM]
Cc1ccc2oc3c(c(=O)c2c1)C(c1ccc(F)cc1)N(CCCN1CCOCC1)C3=O (configuration not stated) | / | / | 32µM* | 1% | / | /
COc1cc(=O)n2c(c1C(=O)NC(C)c1ccco1)CCN(Cc1ccccc1C(F)(F)F)CC2 (configuration not stated) | -7% | -10% | / | / | -13% | /
Cc1c(C2CCN(CCc3ccccc3)CC2)noc1-c1ccc(Cl)cc1 | -25% | -12% | / | / | -10% | /
Cc1ccc(C(=O)Nc2nnc(SCc3cc(=O)c4c(C)ccc(C)c4[nH]3)s2)cc1 | -18% | -26% | 0% | / | -25% | -18%[46.1 µM]
COC(=O)C1=C(C)N(c2cccc(C)c2)C(=O)/C1=C\c1cccs1 | 6% | 0% | -4% | 2.8µM* | / | -3%
COc1ccc(Nc2nc(-c3cccc(OC)c3O)nc3ccccc23)cc1 | / | 4% | -2% | / | / | /
O=C(c1ccco1)N1CCN(C2=NS(=O)(=O)c3ccccc32)CC1 | -15% | -16% | -8% | 13% | / | 8%
c1ccc2sc(SCc3ccc(-c4nnco4)cc3)nc2c1 | -17% | 1% | -29% | ? | -21% | 11µM*
CCC(=NCCCn1ccnc1)c1c(O)n(-c2ccccc2)c(=O)[nH]c1=O | -8% | -5% | 7% | 14%[46.1 µM] | -5% | 22%[46.1 µM]
CC1=CC(c2ccc(Cl)cc2)n2nc(NS(=O)(=O)c3ccc(C)cc3)nc2N1 (configuration not stated) | / | -8% | 32µM* | ? | / | 11%
COc1ccc(CCN(C)CC(=O)Nc2c(C)cc(C)cc2C)cc1OC | / | -15% | 100µM* | / | / | /
CCOc1ccc(C2C=C(c3ccc(F)cc3)Nc3ncnn32)cc1 (configuration not stated) | -23% | 30% | 28µM* | 12% | -12% | ?
COc1ccc2c(=O)c3c(=O)n(Cc4ccco4)c(-c4ccc(C)cc4)nc3oc2c1 | / | ? | 32µM* | 11% | / | -6%
Cc1ccc(CNC(=O)C2c3ccccc3C(=O)N(C)C2c2c[nH]c3ccccc23)o1 (configuration not stated) | -15% | -25% | 50µM* | ? | / | ?
O=C(CN1CCN(S(=O)(=O)c2ccc(F)cc2)CC1)Nc1ccc2c(c1)OCCO2 | -14% | 0% | -21% | 12% | / | 8%
COc1ccc(-c2cccc3c2OC(CNC(=O)c2ccc4c(c2)OCO4)C3)nn1 (configuration not stated) | 4% | 31% | / | / | -5% | /
